# PubChem BioAssay (NCATS)
# Records with an inconclusive call do not appear. A call without a number means that no potency is given here. Activity calls are given as the source filed them. Calls come from the whole dose curve; as a rule, active = well fitted inhibition curve with a large enough effect; inconclusive = small, poorly fitted or top-dose-only effect; inactive = flat fitted curve, though single readings scatter.
# Experiments:
# Assay in all cases: qHTS profiling for inhibitors of Plasmodium falciparum proliferation (AID 504749); note: nearly all actives have a fitted effect of over 60% in size
# Settings in all cases: P. falciparum in erythrocytes, SYBR Green DNA, 72 h; series mostly up to 28.7 µM
# [1] = test system: CP260
# In short: (§1)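 P. falciparum-infected erythrocytes (0.3% parasitemia, 2.5% hematocrit) incubated with compound 72 h at 37 C, 5% CO2. Parasite DNA detected by SYBR Green after lysis, overnight at room temperature; normalised to 0.29 uM artemisinin and DMSO.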
# [2] = test system: CP262
# In short: as §1
# [3] = test system: CP265
# In short: as §1
# [4] = test system: CP266
# In short: as §1
# [5] = test system: CP268
# In short: as §1
# [6] = test system: CP269
# In short: as §1
# [7] = test system: CP286
# In short: as §1
# [8] = test system: CP291
# In short: as §1
# [9] = test system: CP297
# In short: as §1
# [10] = test system: CP305
# In short: as §1
# [11] = test system: CP315
# In short: as §1
# [12] = test system: CP325
# In short: as §1
# [13] = test system: CP329
# In short: as §1
# [14] = test system: DFO2036
# In short: as §1
# [15] = test system: DIV14
# In short: as §1
# [16] = test system: DIV17
# In short: as §1
# [17] = test system: DIV30
# In short: as §1
# [18] = test system: Dd2
# In short: as §1
# [19] = test system: ECU
# In short: as §1
# [20] = test system: CP335
# In short: as §1
# Potency is the fitted concentration of half-maximal effect.
SMILES,Potency [1],Potency [2],Potency [3],Potency [4],Potency [5],Potency [6],Potency [7],Potency [8],Potency [9],Potency [10],Potency [11],Potency [12],Potency [13],Potency [14],Potency [15],Potency [16],Potency [17],Potency [18],Potency [19],Potency [20]
Cc1cc2c(cc1S(N)(=O)=O)S(=O)(=O)CCC2,inactive,inactive,inactive,inactive,inactive,inactive,inactive,inactive,inactive,inactive,inactive,inactive,inactive,inactive,inactive,inactive,inactive,inactive,inactive,
O=C(CCCN1CCN(c2ccccn2)CC1)c1ccc(F)cc1,inactive,inactive,inactive,inactive,inactive,inactive,inactive,inactive,inactive,inactive,inactive,inactive,inactive,inactive,,,inactive,inactive,inactive,inactive
NCC(=O)CCC(=O)O,inactive,inactive,inactive,inactive,inactive,inactive,inactive,inactive,,inactive,inactive,inactive,inactive,inactive,inactive,inactive,inactive,inactive,inactive,
CCCCCCCCCCCCCCCCCCOCC(O)CO (stereo not given),inactive,inactive,inactive,inactive,inactive,inactive,inactive,inactive,inactive,inactive,inactive,inactive,inactive,inactive,inactive,inactive,inactive,inactive,inactive,
C#CCN(C)Cc1ccccc1,inactive,inactive,inactive,,inactive,inactive,inactive,inactive,,inactive,inactive,inactive,inactive,inactive,inactive,inactive,inactive,inactive,inactive,inactive
C[C@H]1O[C@@H](n2cc(F)c(=O)[nH]c2=O)[C@H](O)[C@@H]1O,inactive,inactive,inactive,,inactive,inactive,inactive,inactive,inactive,inactive,inactive,inactive,inactive,inactive,inactive,inactive,inactive,inactive,inactive,inactive
Nc1nc2c(ncn2CCC(CO)CO)c(=O)[nH]1,inactive,inactive,inactive,,inactive,inactive,inactive,inactive,inactive,inactive,inactive,inactive,inactive,inactive,inactive,inactive,inactive,inactive,inactive,inactive
Cc1cc(C(C#N)c2ccc(Cl)cc2)c(Cl)cc1NC(=O)c1cc(I)cc(I)c1O (stereo not given),inactive,inactive,inactive,inactive,inactive,inactive,inactive,inactive,inactive,inactive,,inactive,inactive,inactive,inactive,inactive,inactive,inactive,inactive,inactive
NC(CSCC(=O)O)C(=O)O (stereo not given),inactive,inactive,inactive,,inactive,inactive,inactive,inactive,inactive,inactive,inactive,inactive,inactive,inactive,inactive,inactive,inactive,inactive,inactive,inactive
CCCn1cnc2c1c(=O)n(CCCCC(C)=O)c(=O)n2C,inactive,inactive,inactive,inactive,inactive,,inactive,inactive,inactive,inactive,inactive,inactive,inactive,inactive,inactive,,inactive,inactive,inactive,inactive
CC1=C(/C=C/C(C)=C/C=C/C(C)=C/C(=O)O)C(C)(C)CCC1,inactive,inactive,inactive,inactive,inactive,inactive,inactive,inactive,,inactive,inactive,inactive,inactive,inactive,inactive,inactive,inactive,inactive,inactive,inactive
Nc1ncnc2c1ncn2[C@@H]1O[C@H](CO)[C@@H](O)[C@H]1O,inactive,inactive,inactive,inactive,inactive,inactive,inactive,inactive,,inactive,inactive,inactive,inactive,inactive,inactive,inactive,inactive,inactive,inactive,inactive
NC(=O)N/N=C/c1ccc([N+](=O)[O-])o1,10 µM (active),,8.91 µM (active),inactive,,,,,,,inactive,,inactive,,,,,10 µM (active),,
OCc1cc(C(O)CNCCCCCCOCCCCc2ccccc2)ccc1O (stereo not given),,,inactive,inactive,inactive,inactive,,inactive,inactive,inactive,inactive,inactive,inactive,inactive,,,,inactive,inactive,
CCCc1c(OCCCCc2nn[nH]n2)ccc(C(C)=O)c1O,,inactive,inactive,inactive,inactive,inactive,inactive,inactive,inactive,inactive,,inactive,inactive,inactive,inactive,inactive,inactive,inactive,inactive,inactive
COC(=O)C1=C(C)NC(C)=C(C(=O)OC)C1c1ccccc1[N+](=O)[O-],,inactive,inactive,inactive,inactive,inactive,inactive,inactive,inactive,inactive,inactive,inactive,inactive,inactive,inactive,,inactive,inactive,inactive,inactive
c1ccc(CN(CC2=NCCN2)c2ccccc2)cc1,,inactive,,inactive,,inactive,,inactive,,,inactive,inactive,inactive,,6.75 µM (active),7.57 µM (active),,12.6 µM (active),,
CNCCCC1c2ccccc2C=Cc2ccccc21,inactive,inactive,,inactive,inactive,,inactive,inactive,inactive,inactive,inactive,,inactive,inactive,,2.56 µM (active),,,inactive,

SMILES,Potency [1],Potency [2],Potency [3],Potency [4],Potency [5],Potency [6],Potency [7],Potency [8],Potency [9],Potency [10],Potency [11],Potency [12],Potency [13],Potency [14],Potency [15],Potency [16],Potency [17],Potency [18],Potency [19],Potency [20]
CC(C)(C)C(=O)C(Oc1ccc(Cl)cc1)n1ccnc1 (stereo not given),,inactive,,inactive,,,,,16.9 µM (active),,,,inactive,12.6 µM (active),13.5 µM (active),13.5 µM (active),12 µM (active),11.2 µM (active),10 µM (active),
[Cl][In]([Cl])[Cl],,inactive,,,,,,,,,inactive,,inactive,,,,15.1 µM (active),11.2 µM (active),,
Nc1ccc(S(=O)(=O)Nc2ccc(Cl)nn2)cc1,inactive,,,inactive,inactive,inactive,inactive,inactive,inactive,inactive,inactive,inactive,inactive,,inactive,inactive,inactive,,,
COc1ccc2[nH]c(S(=O)Cc3ncc(C)c(OC)c3C)nc2n1 (stereo not given),,inactive,,,inactive,inactive,,inactive,,inactive,inactive,inactive,inactive,,3.38 µM (active),4.78 µM (active),,12.6 µM (active),6.31 µM (active),
Cc1c(O)cccc1C(=O)N[C@@H](CSc1ccccc1)[C@H](O)CN1C[C@H]2CCCC[C@H]2C[C@H]1C(=O)NC(C)(C)C,,inactive,,inactive,,,,,,inactive,,,inactive,,16.9 µM (active),,15.1 µM (active),11.2 µM (active),11.2 µM (active),
CCN(CC)CCNC(C(=O)OCCC(C)C)c1ccccc1 (stereo not given),,inactive,8.91 µM (active),inactive,,,,,,,inactive,,,,4.26 µM (active),7.57 µM (active),,7.08 µM (active),,
CNC(=O)Oc1ccc2c(c1)[C@]1(C)CCN(C)[C@@H]1N2C,8.91 µM (active),,1.58 µM (active),,,,7.08 µM (active),,,,inactive,,,2.24 µM (active),,4.26 µM (active),,,1.78 µM (active),7.57 µM (active)
OCCN1CCN(CCCN2c3ccccc3Sc3ccc(Cl)cc32)CC1,3.16 µM (active),,3.55 µM (active),inactive,,,3.16 µM (active),,,,,,,,5.73 µM (active),5.1 µM (active),inactive,3.55 µM (active),3.16 µM (active),2.56 µM (active)
CCCCN1CCCC[C@H]1C(=O)Nc1c(C)cccc1C,inactive,inactive,,inactive,inactive,inactive,inactive,,inactive,inactive,inactive,inactive,inactive,inactive,inactive,inactive,inactive,inactive,inactive,
CSc1ccc2c(c1)N(CCC1CCCCN1C)c1ccccc1S2 (stereo not given),7.94 µM (active),,,inactive,,10.7 µM (active),11.2 µM (active),,,,,,,,10.7 µM (active),10.7 µM (active),,,11.2 µM (active),
CCCOC(=O)c1ccccc1,inactive,,inactive,inactive,inactive,inactive,inactive,inactive,inactive,inactive,inactive,inactive,inactive,inactive,inactive,inactive,inactive,inactive,inactive,inactive
CN1CCCCC1CCN1c2ccccc2Sc2ccc(S(C)=O)cc21 (stereo not given),,inactive,,inactive,,,,,inactive,,inactive,inactive,inactive,inactive,7.57 µM (active),12 µM (active),,,inactive,
CN1CCN(C2Cc3ccccc3Sc3ccc(Cl)cc32)CC1 (stereo not given),,inactive,inactive,inactive,,inactive,,inactive,,inactive,inactive,inactive,inactive,inactive,,,,,,
CCN(CC)CCNC(=O)c1c(C)[nH]c(/C=C2\C(=O)Nc3ccc(F)cc32)c1C,7.08 µM (active),,,,,5.36 µM (active),11.2 µM (active),,,,10.7 µM (active),,12 µM (active),8.91 µM (active),4.78 µM (active),5.36 µM (active),13.5 µM (active),11.2 µM (active),7.94 µM (active),12 µM (active)
CN1CCC[C@@H]1Cc1c[nH]c2ccc(CCS(=O)(=O)c3ccccc3)cc12,,inactive,,inactive,,inactive,,,,inactive,inactive,,inactive,inactive,9.53 µM (active),7.57 µM (active),,12.6 µM (active),,
CNCCC(Oc1ccc(C(F)(F)F)cc1)c1ccccc1 (stereo not given),,inactive,,inactive,,,10 µM (active),,inactive,,inactive,,inactive,inactive,3.01 µM (active),6.75 µM (active),6.75 µM (active),,,
CC[C@@]1(c2ccccc2)NC(=O)N(C)C1=O,inactive,,inactive,inactive,inactive,inactive,inactive,inactive,inactive,inactive,inactive,inactive,inactive,inactive,inactive,inactive,inactive,inactive,inactive,inactive
